Data taken from PubChem BioAssay AID588689 (Southern Research Specialized Biocontainment Screening …, 2011).
Screen size: about 340,000 compounds; about 1,000 (0.29%) were called active. No stated cut-off is given here; in the data, inconclusive means inhibition above about 29% without an active follow-up result; inactive means below that. These entries were drawn from the full list. Entries with a potency or affinity are not part of this list.

Biological target: Genome polyprotein (Dengue virus type 2 (strain 16681-PDK53)) (UniProt P29991)
Test: Dengue-2 NS5 methyltransferase inhibitors, primary screen, biochemical, confirmation dose response (AID 588689)
Settings: Dengue-2 NS5 methyltransferase capping enzyme assay, at 25 µM, stronger effect = higher value

Row | SMILES | inhibition | inhibition (measured here: pilot screen replicate inhibition) [%]
1 | O=C(Nc1cccc(-n2cccn2)c1)C1CCCN(Cc2cc3ccccc3[nH]2)C1 (configuration not stated) | -16.8% (inactive) | –
2 | COc1ccc(N2CCN(C3CCCN(C(=O)CN4CCCC4=O)C3)CC2)cc1 (configuration not stated) | -4.52% (inactive) | –
3 | COCCCN1Cc2cccc(C(=O)O)c2C1=O | -4.84% (inactive) | –
4 | O=C(CCCc1nc(-c2ccc(Cl)cc2)no1)NCC1CCCO1 (configuration not stated) | 1.63% (inactive) | –
5 | CC1(C)CC(=O)C(C2=NC3(CCCCC3)Cc3ccccc32)=C(O)C1 | 2.33% (inactive) | –
6 | C=C(C1=CCN(S(=O)C(C)(C)C)[C@@H]1CCO)c1ccccc1 (some centres not stated) | 0.33% (inactive) | -2.42
7 | COc1ccc(/C=C(\C#N)C(=O)Nc2cc(S(=O)(=O)N3CCOCC3)ccc2N2CCCC2)cc1 | -4.53% (inactive) | –
8 | COc1ccc(-c2nc(-c3ccccn3)no2)cc1 | -2.71% (inactive) | –
9 | COC(=O)c1ccccc1N(C)S(C)(=O)=O | -6.11% (inactive) | –
10 | COc1ccccc1N1CCN(CCNC(=O)Nc2cccc(C)c2C)CC1 | -5.61% (inactive) | –
11 | Cc1ccccc1NC(=O)c1cccc(N2C(=O)C3CCCCC3C2=O)c1 (configuration not stated) | -9.97% (inactive) | –
12 | CN(C1CCCCC1)S(=O)(=O)c1ccc(S(=O)(=O)N2CCN(C(=O)c3ccccc3F)CC2)cc1 | -5.65% (inactive) | –
13 | Cc1onc(-c2ccccc2)c1C(=O)Nc1ccc(Cl)cn1 | -2.24% (inactive) | –
14 | Cc1cc(NC(=O)CSCc2nc(-c3cccc(F)c3)oc2C)no1 | 4.17% (inactive) | –
15 | COc1ccc(N(CC(=O)NCCSC2CCCCC2)S(=O)(=O)c2ccc(C)cc2)cc1 | -4.51% (inactive) | –
16 | O=C1C(Cl)=C(N2CCCCCC2)C(=O)N1c1ccccc1 | -0.82% (inactive) | –
17 | CC1CCCN(C2=C(Cl)C(=O)N(c3cccc(Cl)c3)C2=O)C1 (configuration not stated) | 5.18% (inactive) | –
18 | O=C1C(Cl)=C(N2CCCCCC2)C(=O)N1c1ccc(Cl)cc1 | 2.94% (inactive) | –
19 | Cc1cccc(N2C(=O)CC(N3CCOCC3)C2=O)c1 (configuration not stated) | 0% (inactive) | –
20 | CN1CCN(C2=C(Cl)C(=O)N(c3cccc(Cl)c3)C2=O)CC1 | 12.9% (inactive) | –
21 | Cc1ccc(N2C(=O)C(Cl)=C(N3CCOCC3)C2=O)c(C)c1 | 5.79% (inactive) | –
22 | COc1cc(C(=O)C(O)c2ccc(O)c(OC)c2)ccc1O (configuration not stated) | 0% (inactive) | –
23 | CN(Cc1cnn(-c2ccc(F)cc2)c1)Cc1nc(Cc2ccccc2)no1 | -8.38% (inactive) | –

Row | SMILES | inhibition | inhibition (measured here: pilot screen replicate inhibition) [%]
24 | COC(=O)c1ccccc1C(=O)N1CCC(CCC(=O)NC2CC2)CC1 | -9.72% (inactive) | –
25 | CC(C)NC(=O)CSc1nccc(-c2cccs2)n1 | 6.26% (inactive) | –
26 | CC(=O)C1=NN(c2ccccc2)C2(S1)S/C(=C\c1ccccc1)C(=O)N2c1ccccc1 (configuration not stated) | 3.22% (inactive) | –
27 | Cc1ccc(SCCc2cc[n+](CC(=O)c3ccccc3)cc2)cc1 | -23.5% (inactive) | –
28 | CCOc1ccc(-n2c(SCc3cc(=O)oc4cc(C)ccc34)nnc2-c2cccnc2)cc1 | -5.85% (inactive) | –
29 | COCC(COS(N)(=O)=O)Cc1ccccc1 (configuration not stated) | -5.61% (inactive) | –
30 | C/C(=N\NS(=O)(=O)c1ccccc1)c1ccc2c(c1)OCCO2 | -5.78% (inactive) | –
31 | CC(=O)NCCc1nc2cc(NC(=O)c3ccc(F)cc3)ccc2n1C | 0.65% (inactive) | –
32 | COc1ccc(C2=CC(=O)CC(C)(C)C2)cc1OC | -7.08% (inactive) | –
33 | CCn1c(CNC(=O)c2ccccc2F)nnc1SCC(=O)Nc1nncs1 | -2.93% (inactive) | –
34 | Cc1ccc(N2C(=O)C(Cl)=C(N3CCCCCC3)C2=O)c(C)c1 | -10.4% (inactive) | –
35 | COC(=O)c1cccc(N2C(=O)c3cccnc3C2=O)c1 | 1.12% (inactive) | –
36 | COC(=O)c1cccc(N2C(=O)C3CC=CCC3C2=O)c1 (configuration not stated) | -7.22% (inactive) | –
37 | O=C1C(Cl)=C(N2CCCCCC2)C(=O)N1c1ccc(Br)cc1 | 4.71% (inactive) | –
38 | Cc1ccc(N2C(=O)C(Cl)=C(NCCO)C2=O)c(C)c1 | -3.68% (inactive) | –
39 | O=C1C(Cl)=C(N2CCCC2)C(=O)N1c1ccc(F)cc1 | 10.2% (inactive) | –
40 | N=C1c2ccccc2CN1NC(=O)CC12CC3CC(CC(C3)C1)C2 | -6.39% (inactive) | –
41 | COc1ccc(NCc2nnc(SCC#N)n2-c2ccccc2OC)cc1 | 4.71% (inactive) | –
42 | O=C(COC(=O)COc1ccccc1)NC12CC3CC(CC(C3)C1)C2 | 3.65% (inactive) | –
43 | CC1=CC(C)(C)N(C(=O)CN2C(=O)CCC2=O)c2ccccc21 | 4.64% (inactive) | –
44 | C/C(=N\OCC(=O)Nc1cc(C)cc(C)c1)c1ccc2c(c1)OCCO2 | -2.91% (inactive) | –
45 | O=C1COC(c2ccccc2O)=NN1CCCl | 4.57% (inactive) | –
46 | O=C(CN1C(=O)NC2(CCCC2)C1=O)OCCOc1ccc(Br)cc1 | -1.44% (inactive) | –
